The values that follow come from the supplement of paper PMC8047044.

Where “and” joins values, the source holds several entries; their conditions need not be identical. Equal entries are not always repeated. Structures can show the parent of a compound that is named as a salt.

For one assay, the system named is Neuro-2a. Description: neurite formation score, plate-normalized to DMSO control mean 5.04 (score (0-8 scale)); higher = more or longer neurites. The conditions noted are these: 1 µM. How it is done: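 Neuro-2a mouse neuroblastoma cells in PLL-coated 96-well plates were pre-treated for 1 h in DMEM(+) with each kinase inhibitor at 1 µM, then switched to serum-free DMEM(-) with inhibitor to induce neurite outgrowth and fixed about 2-3 h later. Three blinded observers scored neurite formation from 0 (no neurites) to 8 (long neurites on almost all cells).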
The molecule `Cc1cc(Nc2cc(N3CCN(C)CC3)nc(/C=C/c3ccccc3)n2)n[nH]1` gave a neurite formation score of 3.02. `Cn1cnc2c(F)c(Nc3ccc(Br)cc3Cl)c(C(=O)NOCCO)cc21` [AZD6244 (Selumetinib)] came in with a neurite formation score of 4.24. Consider `CCCS(=O)(=O)Nc1ccc(F)c(C(=O)c2c[nH]c3ncc(-c4ccc(Cl)cc4)cc23)c1F` [Vemurafenib (PLX4032, RG7204)], for which the neurite formation score amounted to 3.91.

`N#Cc1c(Oc2ccc(F)c(NC(=O)Cc3cccc(C(F)(F)F)c3)c2)ccc2nc(NC(=O)C3CC3)sc12` had a neurite formation score of 1.9.

The molecule `CC(C)(C)NS(=O)(=O)c1cncc(-c2cc(F)c3nc(N)nn3c2)c1` returned a neurite formation score of 4.36. `C=CC(=O)Nc1cccc(Nc2nc(Nc3ccc(N4CCN(C(C)=O)CC4)cc3OC)ncc2C(F)(F)F)c1` gave a neurite formation score of 4.24. The same measure, in the same setting: next, `N#CC(=C(/N)Sc1ccccc1N)/C(C#N)=C(\N)Sc1ccccc1N`: 4.57. `Nc1ccc(C(=O)Nc2cccc(-c3nc(N4CCOCC4)c4oc5ncccc5c4n3)c2)cn1` showed a neurite formation score of 4.54.

`CC(C)CC(=O)Nc1n[nH]c2c1CN(C(=O)C1CCN(C)CC1)C2(C)C` yielded a neurite formation score of 4.57. Still for that read-out and setting: with `Cc1ccc(S(=O)(=O)Nc2nc3ccccc3nc2Nc2ccc3nsnc3c2)cc1` the figure was 4.14.

`CC(=O)c1c(C)c2cnc(Nc3ccc(N4CCNCC4)cn3)nc2n(C2CCCC2)c1=O` returned a neurite formation score of 4.57. Same read-out and setting: with `Cn1cc(-c2ccc3c(c2)CCN3C(=O)Cc2cccc(C(F)(F)F)c2)c2c(N)ncnc21` the figure was 4.36; with `N#CC[C@H](C1CCCC1)n1cc(-c2ncnc3[nH]ccc23)cn1`, 4.91; with `CCCNC(=O)Nc1ccc(Oc2ncnc3cc(OC)c(OC)cc23)cc1Cl`, 5.57. Same read-out and setting: with `COc1cc2nccc(Oc3ccc(NC(=O)Nc4cc(C)on4)c(Cl)c3)c2cc1OC` [Tivozanib (AV-951)] the figure was 4.24. `CC1(C)CNc2cc(NC(=O)c3cccnc3NCc3ccncc3)ccc21` [Motesanib Diphosphate (AMG-706)] came in with a neurite formation score of 4.36. On the same count and under the same terms, next, `CCNC(=O)Nc1ccc(-c2nc3c(c(N4CCOC[C@@H]4C)n2)CCN(C2COC2)C3)cc1`: 4.24. The same measure, in the same setting: next, `C=CC(=O)Nc1cccc(Nc2nc(Nc3ccc(OCCOC)cc3)ncc2F)c1`: 4.91; `CO[C@@H](C(=O)N1Cc2[nH]nc(NC(=O)c3ccc(N4CCN(C)CC4)cc3)c2C1)c1ccccc1`: 3.69; `Cn1cnc(=N)c2[nH]cnc21` [3-Methyladenine]: 4.24. In turn, `C=CC(=O)Nc1cc2c(Nc3ccc(F)c(Cl)c3)ncnc2cc1OCCCN1CCOCC1` [Canertinib (CI-1033)] came in with a neurite formation score of 4.57. `NC(=S)N/N=C/c1ncccc1N` [Triapine] returned a neurite formation score of 4.88. `Cc1ccc(Nc2nccc(N(C)c3ccc4c(C)n(C)nc4c3)n2)cc1S(N)(=O)=O` [Pazopanib Hydrochloride]: the neurite formation score was found to be 3.57. As for `O=C(NCCO)c1cccc(-c2cc(Nc3ccc(OC(F)(F)F)cc3)ncn2)c1`, the neurite formation score was determined as 5.63.

Molecule `C=CC(=O)Nc1cccc(Sc2nc(Nc3ccc(N4CCN(C)CC4)cc3)ncc2Cl)c1` returned a neurite formation score of 4.91.

For the molecule `O=C(Nc1ccc(OC(F)(F)F)cc1)c1sccc1NCc1ccnc2ccccc12`, the neurite formation score amounted to 3.91. In turn, `COc1cc(C(=O)N2CCC(N3CCN(C)CC3)CC2)ccc1Nc1ncc2c(n1)N(C)c1ccccc1C(=O)N2C` yielded a neurite formation score of 4.36.

The test system of a further assay is Neuro-2a. The description is as above. The conditions noted are these: 0.1 µM. Here is the method: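 Neuro-2a mouse neuroblastoma cells in PLL-coated 96-well plates were pre-treated for 1 h in DMEM(+) with each kinase inhibitor at 0.1 µM, then switched to serum-free DMEM(-) with inhibitor to induce neurite outgrowth and fixed about 2-3 h later. Three blinded observers scored neurite formation from 0 (no neurites) to 8 (long neurites on almost all cells).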
Regarding `CCc1ccc(/C=C2/SC(=S)NC2=O)cc1`, the neurite formation score was 5.04.

`c1cncc(CN2CCC(n3ncc4c(N5CCOCC5)nc(-c5ccc6[nH]ccc6c5)nc43)CC2)c1` came in with a neurite formation score of 0.751.

Regarding `CCCCCCCCc1ccc(CCC(N)(CO)CO)cc1` [Fingolimod (FTY720)], the neurite formation score was determined as 4.25. `CN1CCN(CCOc2cc(OC3CCOCC3)c3c(Nc4c(Cl)ccc5c4OCO5)ncnc3c2)CC1` [Saracatinib (AZD0530)] had a neurite formation score of 3.38. Still for that read-out and setting: with `O=C(NOCC(O)CO)c1cc(Br)c(F)c(F)c1Nc1ccc(I)cc1F` (stereo not given) the figure was 4.88; with `CCc1cc(Nc2nccc(-c3c(-c4ccc(OC)c(C(=O)Nc5c(F)cccc5F)c4)nc4ccccn34)n2)c(OC)cc1N1CCC(N2CCN(S(C)(=O)=O)CC2)CC1`, 4.71.

`CCCCCCCCCCCCCC(=O)OC[C@H](CO)OC(=O)CCCCCCCCCCCCC` [1,2-Dimyristoyl-sn-glycerol] had a neurite formation score of 5.08. `Cc1ccc(NC(=O)c2ccc(CN3CCN(C)CC3)cc2)cc1Nc1nccc(-c2cccnc2)n1` [Imatinib Mesylate (STI571)] returned a neurite formation score of 4.71. In turn, `CCN1CCN(c2ccc(Nc3cc(N(C)C(=O)Nc4c(Cl)c(OC)cc(OC)c4Cl)ncn3)cc2)CC1` yielded a neurite formation score of 4.09. In the case of `O=c1cc(N2CCOCC2)oc2c(-c3cccc4c3sc3ccccc34)cccc12`, the neurite formation score turned out to be 4.21. For `Cc1nc(-c2cn3c(n2)-c2ccc(-c4cnn(C(C)(C)C(N)=O)c4)cc2OCC3)n(C(C)C)n1`, the neurite formation score was 4.92. `Cc1cc(Nc2cc(N3CCN(C)CC3)nc(/C=C/c3ccccc3)n2)n[nH]1` yielded a neurite formation score of 3.92. Same read-out and setting: next, `Cn1cnc2c(F)c(Nc3ccc(Br)cc3Cl)c(C(=O)NOCCO)cc21` [AZD6244 (Selumetinib)]: 5.54. Still for that read-out and setting: with `CCCS(=O)(=O)Nc1ccc(F)c(C(=O)c2c[nH]c3ncc(-c4ccc(Cl)cc4)cc23)c1F` [Vemurafenib (PLX4032, RG7204)] the figure was 4.04. `N#Cc1c(Oc2ccc(F)c(NC(=O)Cc3cccc(C(F)(F)F)c3)c2)ccc2nc(NC(=O)C3CC3)sc12` showed a neurite formation score of 4.54. For the molecule `CC(C)(C)NS(=O)(=O)c1cncc(-c2cc(F)c3nc(N)nn3c2)c1`, the neurite formation score was 4.92.

Turning to `N#CC(=C(/N)Sc1ccccc1N)/C(C#N)=C(\N)Sc1ccccc1N`, the neurite formation score came out at 5.71. For `Nc1ccc(C(=O)Nc2cccc(-c3nc(N4CCOCC4)c4oc5ncccc5c4n3)c2)cn1`, the neurite formation score is 4.42. On the same count and under the same terms, with `CC(C)CC(=O)Nc1n[nH]c2c1CN(C(=O)C1CCN(C)CC1)C2(C)C` the figure was 4.54; with `Cc1ccc(S(=O)(=O)Nc2nc3ccccc3nc2Nc2ccc3nsnc3c2)cc1`, 4.09.

In the case of `CC(=O)c1c(C)c2cnc(Nc3ccc(N4CCNCC4)cn3)nc2n(C2CCCC2)c1=O`, the neurite formation score is 4.88 and 4.54.

`Cn1cc(-c2ccc3c(c2)CCN3C(=O)Cc2cccc(C(F)(F)F)c2)c2c(N)ncnc21` yielded a neurite formation score of 5.25. As to `N#CC[C@H](C1CCCC1)n1cc(-c2ncnc3[nH]ccc23)cn1`, the neurite formation score came to 5.04. Regarding `CCCNC(=O)Nc1ccc(Oc2ncnc3cc(OC)c(OC)cc23)cc1Cl`, the neurite formation score turned out to be 5.54. Same read-out and setting: next, `CCNC(=O)Nc1ccc(-c2nc3c(c(N4CCOC[C@@H]4C)n2)CCN(C2COC2)C3)cc1`: 3.71. For `C=CC(=O)Nc1cccc(Nc2nc(Nc3ccc(OCCOC)cc3)ncc2F)c1`, the neurite formation score amounted to 4.71.

`CO[C@@H](C(=O)N1Cc2[nH]nc(NC(=O)c3ccc(N4CCN(C)CC4)cc3)c2C1)c1ccccc1` gave a neurite formation score of 4.58. On the same count and under the same terms, next, `Cn1cnc(=N)c2[nH]cnc21` [3-Methyladenine]: 4.88. On the same count and under the same terms, next, `C=CC(=O)Nc1cc2c(Nc3ccc(F)c(Cl)c3)ncnc2cc1OCCCN1CCOCC1` [Canertinib (CI-1033)]: 4.71; `NC(=S)N/N=C/c1ncccc1N` [Triapine]: 3.75. Still for that read-out and setting: with `Cc1ccc(Nc2nccc(N(C)c3ccc4c(C)n(C)nc4c3)n2)cc1S(N)(=O)=O` [Pazopanib Hydrochloride] the figure was 4.88. On to `O=C(Nc1ccc(OC(F)(F)F)cc1)c1sccc1NCc1ccnc2ccccc12`, for which the neurite formation score is 3.38. `COc1cc(C(=O)N2CCC(N3CCN(C)CC3)CC2)ccc1Nc1ncc2c(n1)N(C)c1ccccc1C(=O)N2C` yielded a neurite formation score of 4.92.
